Measurements: PubChem BioAssay AID1159580 (chemical genetic matrix, 2015)
In all, about 5,500 compounds went through this assay and about 2,000 (36%) were called active. Roughly 18% stayed inconclusive and do not appear here. No stated cut-off is given here; in the data, active means normalized growth mostly below about 0.91 (no sharp cut-off); inconclusive means no clear call, values can overlap the other calls; inactive means mostly above about 0.92. This is one part of the list.

Test: chemical genetic growth profiling, strain panel (AID 1159580);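 further: tested at 20 µM; growth read once vehicle control cultures reached saturation at 30 °C; 1 = growth at the plate median or of vehicle wells; lower values mean less growth of the strain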
Details: growth OD

Measured: normalized growth

CC(C)[C@@H]1CC[C@@H](C)C[C@H]1O
inactive: S. cerevisiae deletion strains, locus YJR066W, strain TOR1, active compounds read low 0.942 | S. cerevisiae deletion strains, locus YJR075W, strain HOC1, active compounds read low 1.01 | S. cerevisiae deletion strains, locus YKL009W, strain mrt4, active compounds read low 1 | S. cerevisiae deletion strains, locus YKL068W, active compounds read low 1.01 | S. cerevisiae deletion strains, locus YKL085W, strain MDH1 (second series), active compounds read low 1.01 | S. cerevisiae deletion strains, locus YKL085W, strain MDH1, active compounds read low 1.01 | S. cerevisiae deletion strains, locus YKL160W, strain elf1, active compounds read low 0.986 | S. cerevisiae deletion strains, locus YKL190W, strain CNB1, active compounds read low 1.01 | S. cerevisiae deletion strains, locus YKR001C, strain vps1, active compounds read low 1 | S. cerevisiae deletion strains, locus YKR026C, strain gcn3, active compounds read low 0.987 | S. cerevisiae deletion strains, locus YKR091W, strain srl3, active compounds read low 0.974 | S. cerevisiae deletion strains, locus YLL001W, strain dnm1, active compounds read low 0.997 | S. cerevisiae deletion strains, locus YLL026W, active compounds read low 1 | S. cerevisiae deletion strains, locus YLL041C, strain sdh2, active compounds read low 0.978 | S. cerevisiae deletion strains, locus YLR027C, strain aat2, active compounds read low 0.997 | S. cerevisiae deletion strains, locus YLR039C, strain RIC1, active compounds read low 1 | S. cerevisiae deletion strains, locus YLR058C, strain SHM2, active compounds read low 1 | S. cerevisiae deletion strains, locus YLR102C, strain apc9, active compounds read low 1.02 | S. cerevisiae deletion strains, locus YLR113W, strain HOG1, active compounds read low 0.973 | S. cerevisiae deletion strains, locus YLR221C, strain rsa3, active compounds read low 0.999 | S. cerevisiae deletion strains, locus YLR258W, strain gsy2, active compounds read low 0.99 | S. cerevisiae deletion strains, locus YLR262C, strain YPT6 (second series), active compounds read low 0.935 | S. cerevisiae deletion strains, locus YLR262C, strain YPT6, active compounds read low 1.01 | S. cerevisiae deletion strains, locus YLR268W, strain sec22, active compounds read low 1.01 | S. cerevisiae deletion strains, locus YLR320W, strain mms22, active compounds read low 0.991 | S. cerevisiae deletion strains, locus YLR330W, strain CHS5, active compounds read low 1.01 | S. cerevisiae deletion strains, locus YLR342W, strain FKS1 (second series), active compounds read low 1.02 | S. cerevisiae deletion strains, locus YLR342W, strain FKS1, active compounds read low 0.986 | S. cerevisiae deletion strains, locus YLR357W, strain rsc2, active compounds read low 0.953 | S. cerevisiae deletion strains, locus YLR370C, strain arc18, active compounds read low 0.985 | S. cerevisiae deletion strains, locus YLR371W, strain rom2, active compounds read low 1.01 | S. cerevisiae deletion strains, locus YLR384C, strain iki3, active compounds read low 0.999 | S. cerevisiae deletion strains, locus YLR418C, strain cdc73, active compounds read low 1.05 | S. cerevisiae deletion strains, locus YML016C, strain PPZ1, active compounds read low 1.01 | S. cerevisiae deletion strains, locus YML032C, strain rad52, active compounds read low 1 | S. cerevisiae deletion strains, locus YML120C, strain ndi1, active compounds read low 0.989 | S. cerevisiae deletion strains, locus YML124C, strain tub3, active compounds read low 1.02 | S. cerevisiae deletion strains, locus YMR058W, strain fet3, active compounds read low 0.97 | S. cerevisiae deletion strains, locus YMR078C, strain ctf18, active compounds read low 1.02 | S. cerevisiae deletion strains, locus YMR125W, strain sto1, active compounds read low 0.969 | S. cerevisiae deletion strains, locus YMR129W, active compounds read low 0.984 | S. cerevisiae deletion strains, locus YMR205C, strain PFK2, active compounds read low 1.01 | S. cerevisiae deletion strains, locus YMR223W, strain ubp8, active compounds read low 1.03 | S. cerevisiae deletion strains, locus YMR231W, strain pep5, active compounds read low 1 | S. cerevisiae deletion strains, locus YMR307W, strain GAS1, active compounds read low 0.985 | S. cerevisiae deletion strains, locus YNL067W, strain RPL9B, active compounds read low 0.976 | S. cerevisiae deletion strains, locus YNL071W, strain lat1, active compounds read low 0.979 | S. cerevisiae deletion strains, locus YNL128W, strain TEP1, active compounds read low 1.02 | S. cerevisiae deletion strains, locus YNL153C, strain GIM3, active compounds read low 0.95 | S. cerevisiae deletion strains, locus YNL183C, strain NPR1, active compounds read low 0.943 | S. cerevisiae deletion strains, locus YNL209W, strain ssb2, active compounds read low 0.985 | S. cerevisiae deletion strains, locus YNL233W, strain BNI4, active compounds read low 0.988 | S. cerevisiae deletion strains, locus YNL248C, strain rpa49, active compounds read low 0.987 | S. cerevisiae deletion strains, locus YNL250W, strain rad50, active compounds read low 1.02 | S. cerevisiae deletion strains, locus YNL271C, strain bni1, active compounds read low 1.02 | S. cerevisiae deletion strains, locus YNL298W, strain CLA4, active compounds read low 1.02 | S. cerevisiae deletion strains, locus YNL307C, strain MCK1, active compounds read low 1.02 | S. cerevisiae deletion strains, locus YNL322C, strain KRE1 (second series), active compounds read low 0.993 | S. cerevisiae deletion strains, locus YNR049C, strain mso1, active compounds read low 0.99 | S. cerevisiae deletion strains, locus YNR052C, strain pop2, active compounds read low 1.02 | S. cerevisiae deletion strains, locus YOL006C, strain TOP1, active compounds read low 0.977 | S. cerevisiae deletion strains, locus YOL012C, strain htz1 1.02 | S. cerevisiae deletion strains, locus YOL147C, strain pex11, active compounds read low 1.02 | S. cerevisiae deletion strains, locus YOR001W, strain rrp6, active compounds read low 0.993 | S. cerevisiae deletion strains, locus YOR061W, strain CKA2, active compounds read low 1.01 | S. cerevisiae deletion strains, locus YOR069W, strain VPS5, active compounds read low 1.02 | S. cerevisiae deletion strains, locus YOR070C, strain gyp1, active compounds read low 1 | S. cerevisiae deletion strains, locus YOR080W, strain dia2, active compounds read low 0.99 | S. cerevisiae deletion strains, locus YOR083W, strain WHI5, active compounds read low 0.996 | S. cerevisiae deletion strains, locus YOR106W, strain vam3, active compounds read low 0.979 | S. cerevisiae deletion strains, locus YOR136W, strain idh2, active compounds read low 1.01 | S. cerevisiae deletion strains, locus YOR144C, strain elg1, active compounds read low 1.02 | S. cerevisiae deletion strains, locus YOR184W, strain ser1, active compounds read low 1 | S. cerevisiae deletion strains, locus YOR231W, strain MKK1, active compounds read low 0.997 | S. cerevisiae deletion strains, locus YOR265W, strain rbl2, active compounds read low 0.988 | S. cerevisiae deletion strains, locus YOR270C, strain vph1, active compounds read low 0.931 | S. cerevisiae deletion strains, locus YOR290C, strain snf2, active compounds read low 0.967 | S. cerevisiae deletion strains, locus YOR316C, strain cot1, active compounds read low 1.03 | S. cerevisiae deletion strains, locus YPL051W, strain arl3, active compounds read low 1.02 | S. cerevisiae deletion strains, locus YPL078C, strain atp4, active compounds read low 0.976 | S. cerevisiae deletion strains, locus YPL106C, strain sse1, active compounds read low 1 | S. cerevisiae deletion strains, locus YPL240C, strain hsp82, active compounds read low 1 | S. cerevisiae deletion strains, locus YPL241C, strain CIN2, active compounds read low 1.01 | S. cerevisiae deletion strains, locus YPL256C, strain CLN2, active compounds read low 0.985 | S. cerevisiae deletion strains, locus YPR119W, strain clb2, active compounds read low 1.01 | S. cerevisiae deletion strains, locus YPR141C, strain kar3, active compounds read low 1.02 | S. cerevisiae deletion strains, locus YPR163C, strain tif3, active compounds read low 1.02 | S. cerevisiae deletion strains, locus YPR167C, strain met16, active compounds read low 1.02 | S. cerevisiae deletion strains, strain wtn01, active compounds read low 1.03 | S. cerevisiae strains, strain wild type, active compounds read low 1.01
